According to PubChem BioAssay:
Active and inactive are the calls of the source.

Legend:
[1] = system: Plasmodium falciparum Sir2 (PF13_0152, Sir2A); assay: Plasmodium falciparum Sir2A binding compounds – biochemical, small-molecule microarray, 635 nm fluorescence, primary screen (AID 1098); conditions: fluorescence 635 nm, higher = more signal;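 also: score merges spot fluorescence intensity with its signal-to-noise ratio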
[2] = probe aDKK1 binding to arrayed compounds – biochemical, biotinylated probe, 635/667 nm fluorescence, primary screen (AID 1099); conditions: small-molecule microarray, higher = more signal;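 also: score merges 667nm spot fluorescence with signal to noise across triplicate slides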
[3] = probe aCHRDL2 binding to arrayed compounds – biochemical, biotinylated probe, 635/667 nm fluorescence, primary screen (AID 1100); conditions: small-molecule microarray, higher = more signal
[4] = change in splice reporter luminescence, either direction, cell-based, HEK293, spliceosome inhibition project, primary screen (AID 1101); conditions: HEK293 splicing luciferase reporter, 24 h, higher = more signal, called active from +8 up or from −8 down;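 also: HEK293 cells carrying a splicing-competent luciferase reporter gene; test concentration not given here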
[5] = target: Fibroblast growth factor 10 (Homo sapiens) (UniProt O15520); assay: compounds binding fibroblast growth factor 10 – biochemical, small-molecule microarray, 635 nm fluorescence, primary screen (AID 1102); conditions: FGF10 binding, fluorescence 635 nm, higher = more signal
[6] = system: glycogen synthase kinase-3 (GSK3A per assay name; protocol says GSK3B); assay: compounds binding glycogen synthase kinase-3 – biochemical, small-molecule microarray, 635 nm fluorescence, GSK3A, primary screen (AID 1103); conditions: fluorescence 635 nm, higher = more signal; also: the record names both GSK3A and GSK3B
[7] = target: Epidermal growth factor receptor (Homo sapiens) (UniProt P00533); assay: compounds binding epidermal growth factor receptor – biochemical, small-molecule microarray, 635 nm fluorescence, primary screen (AID 1104); conditions: EGFR binding, higher = more signal;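 also: score merges 667 nm emission intensity with spot signal to noise over triplicate slides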
[8] = target: Follistatin-related protein 3 (Homo sapiens) (UniProt O95633); assay: compounds binding follistatin-related protein 3 – biochemical, small-molecule microarray, 635 nm fluorescence, primary screen (AID 1105); conditions: FSTL3 binding, higher = more signal;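 also: score merges emission near 667 nm and signal to noise per printed spot across three slides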
[9] = target: Dickkopf-related protein 1 (Homo sapiens) (UniProt O94907); assay: small molecules binding DKK1 protein – biochemical, small-molecule microarray, 635 nm fluorescence scan, primary screen (AID 1106); conditions: higher = more signal;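 also: score merges emission near 667 nm with signal to noise over three replicate slides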
[10] = system: Inhibin beta A chain (activin A); assay: small molecules binding activin A – biochemical, small-molecule microarray, 635 nm fluorescence scan, primary screen (AID 1107); conditions: INHBA, higher = more signal;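 also: mouse activin A protein probed at 4.33 µg/mL on printed slides; score merges bound-protein fluorescence near 667 nm with spot signal-to-noise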
[11] = system: Human papillomavirus type 1a protein E7 (residues 44-93); assay: small molecules binding HPV E7 44-93 – biochemical, small-molecule microarray, residues 44-93, 635 nm fluorescence, primary screen (AID 1108); conditions: fluorescence 635 nm, higher = more signal;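 also: E7 fragment applied at 1 µg/mL in TBST for 1 h at 4 C; score combines spot fluorescence with its signal to noise ratio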
[12] = hepatitis C replication reporter changes, two-sided – Huh7 cells, luciferase reporter, HCV replication inhibitor project, primary screen (AID 1109); conditions: Huh7 HCV replicon luciferase reporter, 48 h; higher = more signal;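 also: huh7 hepatoma cells harbouring a luciferase neomycin HCV replicon reporter; luciferase luminescence as measure of HCV replicon replication; test concentration not given here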
[13] = target: Left-right determination factor 2 (Homo sapiens) (UniProt O00292); assay: small molecules binding LEFTY2 protein – biochemical, small-molecule microarray, 635 nm fluorescence scan, primary screen (AID 1110); conditions: higher = more signal
[14] = target: Calmodulin-1 (Homo sapiens) (UniProt P0DP23); assay: small molecules binding calmodulin-1 with EGTA – biochemical, small-molecule microarray, Cy5-labelled CALM1, profiling panel (AID 1111); conditions: Cy5-CALM1 binding fluorescence, higher = more signal;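 also: labelled calmodulin applied in Tris saline Tween buffer holding calcium plus EGTA and DTT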
[15] = target: Calmodulin-1 (Homo sapiens) (UniProt P0DP23); assay: small molecules binding Ca-loaded calmodulin-1 – biochemical, small-molecule microarray, Cy5-labelled CALM1, plus calcium, artefact control for SMM control-protein annotation, profiling panel (AID 1112); conditions: Cy5-CALM1 binding fluorescence, higher = more signal;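 also: score merges spot fluorescence with signal to noise from triplicate slides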
[16] = probe aWnt5a binding to arrayed compounds – biochemical, biotinylated probe, 635/667 nm fluorescence, primary screen (AID 1113); conditions: small-molecule microarray, higher = more signal;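 also: score merges 667 nm fluorescence intensity with signal-to-noise per printed feature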
[17] = probe aShh binding to arrayed compounds – biochemical, biotinylated probe, 635/667 nm fluorescence, primary screen (AID 1114); conditions: small-molecule microarray, higher = more signal;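 also: probe is biotin-labelled aShh protein from a stem cell growth factor screen; measures binding of labelled protein to compounds printed on the slide; score merges feature fluorescence at 667 nm with signal-to-noise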
[18] = probe aNog binding to arrayed compounds – biochemical, biotinylated probe, 635/667 nm fluorescence, primary screen (AID 1115); conditions: small-molecule microarray, higher = more signal;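 also: probe is biotinylated aNog protein used at 0.15 µg/mL for 1 h at 4 C; z-score combines 667 nm fluorescence of each spot with its signal to noise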
[19] = target: Torsin-1A-interacting protein 1 (Homo sapiens) (UniProt Q5JTV8); assay: compound microarray binding of lysate hLAP1 – cell lysate, small-molecule microarray, COS7 lysate, 635/667 nm fluorescence, primary screen (AID 1116); conditions: 635 nm fluorescence, higher = more signal
[20] = target: Alpha-bungarotoxin (Bungarus multicinctus) (UniProt P60615); assay: compounds binding labelled alpha-BTX control protein – biochemical, small-molecule microarray, Alexa647 label, 635/667 nm fluorescence, artefact control for SMM control protein annotation, profiling panel (AID 1117); conditions: alpha-BTX-A647 binding fluorescence, higher = more signal
Alpha-bungarotoxin (Bungarus multicinctus), sequence (P60615 whole entry, looked up): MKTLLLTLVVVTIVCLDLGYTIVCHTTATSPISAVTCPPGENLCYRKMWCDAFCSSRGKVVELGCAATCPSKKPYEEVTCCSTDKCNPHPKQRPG

Follistatin-related protein 3 (Homo sapiens), sequence (O95633 whole entry, looked up): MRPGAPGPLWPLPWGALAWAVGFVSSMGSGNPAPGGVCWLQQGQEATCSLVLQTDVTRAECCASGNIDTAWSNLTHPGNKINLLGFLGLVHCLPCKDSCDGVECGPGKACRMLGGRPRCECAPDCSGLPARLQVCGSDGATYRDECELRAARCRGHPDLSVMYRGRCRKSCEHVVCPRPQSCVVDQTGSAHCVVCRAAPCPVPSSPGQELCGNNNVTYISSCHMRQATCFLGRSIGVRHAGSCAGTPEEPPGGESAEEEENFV
Torsin-1A-interacting protein 1 (Homo sapiens), sequence (Q5JTV8 whole entry, looked up): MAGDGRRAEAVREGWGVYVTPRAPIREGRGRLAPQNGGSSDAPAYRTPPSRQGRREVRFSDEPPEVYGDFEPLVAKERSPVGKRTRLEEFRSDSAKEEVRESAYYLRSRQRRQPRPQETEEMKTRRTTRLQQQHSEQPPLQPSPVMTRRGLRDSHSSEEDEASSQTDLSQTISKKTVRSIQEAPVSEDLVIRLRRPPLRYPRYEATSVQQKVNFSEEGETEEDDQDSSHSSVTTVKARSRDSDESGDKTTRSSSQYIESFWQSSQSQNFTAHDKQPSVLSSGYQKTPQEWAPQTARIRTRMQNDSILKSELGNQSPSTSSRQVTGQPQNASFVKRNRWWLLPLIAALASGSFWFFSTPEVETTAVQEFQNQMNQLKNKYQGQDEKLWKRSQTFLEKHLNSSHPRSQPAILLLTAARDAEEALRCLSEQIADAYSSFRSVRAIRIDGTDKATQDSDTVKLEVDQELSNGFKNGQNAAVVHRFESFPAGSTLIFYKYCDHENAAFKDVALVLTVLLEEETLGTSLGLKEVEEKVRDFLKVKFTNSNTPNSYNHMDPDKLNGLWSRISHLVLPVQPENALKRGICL
Dickkopf-related protein 1 (Homo sapiens), sequence (O94907 whole entry, looked up): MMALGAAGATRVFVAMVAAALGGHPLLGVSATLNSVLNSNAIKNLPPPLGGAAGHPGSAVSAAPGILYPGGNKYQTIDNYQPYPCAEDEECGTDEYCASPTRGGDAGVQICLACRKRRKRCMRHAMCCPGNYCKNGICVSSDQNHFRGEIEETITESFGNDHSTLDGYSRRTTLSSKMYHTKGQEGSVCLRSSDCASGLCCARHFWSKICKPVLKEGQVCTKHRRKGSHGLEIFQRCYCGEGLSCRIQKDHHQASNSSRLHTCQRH
Epidermal growth factor receptor (Homo sapiens), sequence (P00533 whole entry, looked up): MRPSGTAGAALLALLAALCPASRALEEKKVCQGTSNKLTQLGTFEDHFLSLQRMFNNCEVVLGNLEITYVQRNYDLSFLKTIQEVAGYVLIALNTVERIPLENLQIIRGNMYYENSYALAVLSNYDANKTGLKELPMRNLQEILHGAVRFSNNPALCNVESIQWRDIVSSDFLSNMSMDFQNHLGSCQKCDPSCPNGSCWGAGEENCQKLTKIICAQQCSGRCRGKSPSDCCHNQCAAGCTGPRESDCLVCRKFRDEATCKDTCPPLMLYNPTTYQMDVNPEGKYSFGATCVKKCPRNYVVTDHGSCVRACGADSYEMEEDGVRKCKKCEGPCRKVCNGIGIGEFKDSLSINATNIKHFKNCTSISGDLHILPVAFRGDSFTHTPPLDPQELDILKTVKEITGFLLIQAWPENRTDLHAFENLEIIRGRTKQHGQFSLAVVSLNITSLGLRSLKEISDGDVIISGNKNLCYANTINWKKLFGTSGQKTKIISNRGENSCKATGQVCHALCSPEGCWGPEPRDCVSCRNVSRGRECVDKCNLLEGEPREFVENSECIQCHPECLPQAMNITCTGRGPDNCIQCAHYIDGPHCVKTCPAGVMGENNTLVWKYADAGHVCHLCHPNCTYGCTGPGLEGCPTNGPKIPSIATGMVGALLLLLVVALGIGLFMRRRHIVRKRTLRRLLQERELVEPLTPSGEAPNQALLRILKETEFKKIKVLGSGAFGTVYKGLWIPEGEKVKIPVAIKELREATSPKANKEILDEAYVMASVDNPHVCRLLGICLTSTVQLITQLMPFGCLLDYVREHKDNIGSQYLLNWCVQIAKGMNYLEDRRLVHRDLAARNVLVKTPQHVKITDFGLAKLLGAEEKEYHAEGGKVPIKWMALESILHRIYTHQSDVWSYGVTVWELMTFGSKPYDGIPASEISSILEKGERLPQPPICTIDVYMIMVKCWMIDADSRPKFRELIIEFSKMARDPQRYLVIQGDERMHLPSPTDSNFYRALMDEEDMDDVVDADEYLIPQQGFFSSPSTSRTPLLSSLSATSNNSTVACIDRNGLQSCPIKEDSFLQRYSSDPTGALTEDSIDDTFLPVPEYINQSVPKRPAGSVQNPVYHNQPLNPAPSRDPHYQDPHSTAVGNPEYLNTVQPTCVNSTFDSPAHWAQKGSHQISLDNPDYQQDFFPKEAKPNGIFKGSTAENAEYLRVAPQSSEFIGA
Left-right determination factor 2 (Homo sapiens), sequence (O00292 whole entry, looked up): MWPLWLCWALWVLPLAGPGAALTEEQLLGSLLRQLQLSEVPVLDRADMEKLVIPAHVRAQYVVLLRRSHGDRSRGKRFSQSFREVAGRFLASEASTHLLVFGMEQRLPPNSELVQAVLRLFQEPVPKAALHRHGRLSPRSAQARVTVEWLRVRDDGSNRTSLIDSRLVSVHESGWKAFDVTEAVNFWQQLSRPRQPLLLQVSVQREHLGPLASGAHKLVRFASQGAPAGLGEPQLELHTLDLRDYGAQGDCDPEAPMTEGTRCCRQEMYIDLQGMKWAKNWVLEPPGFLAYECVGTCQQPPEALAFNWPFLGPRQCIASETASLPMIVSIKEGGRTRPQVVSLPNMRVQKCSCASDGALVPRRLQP
Fibroblast growth factor 10 (Homo sapiens), sequence (O15520 whole entry, looked up): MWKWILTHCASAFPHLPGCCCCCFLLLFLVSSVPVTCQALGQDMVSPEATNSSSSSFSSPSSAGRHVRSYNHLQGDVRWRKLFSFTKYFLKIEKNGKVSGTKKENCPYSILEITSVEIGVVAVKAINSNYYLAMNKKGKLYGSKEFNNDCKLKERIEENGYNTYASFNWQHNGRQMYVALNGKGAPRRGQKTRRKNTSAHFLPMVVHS

Row | SMILES | composite z-score [1] | composite z-score [2] | composite z-score [3] | z-score [4] | composite z-score [5] | composite z-score [6] | composite z-score [7] | composite z-score [8] | composite z-score [9] | composite z-score [10] | composite z-score [11] | z-score [12] | composite z-score [13] | composite z-score [14] | composite z-score [15] | composite z-score [16] | composite z-score [17] | composite z-score [18] | composite z-score [19] | composite z-score [20]
1 | Cn1cccc1C(O)C1C=CC2C(=O)NC(=O)C2N1Nc1ccccn1 (stereo not given) | 0.71 | 0.0275 | 0.0176 | 1.36 (inactive) | -0.121 | -0.0788 | 0.459 | 0.533 | 0.133 | 1.49 | -1.15 | -0.803 | -0.136 | -0.0487 | -0.472 | -0.0512 | 0.0723 | -0.0446 | -0.0327 | -0.086
2 | COc1ccc([Si](C)(C)[C@H]2[C@H](CCO)O[C@@]3(C(=O)N(Cc4cccc(NC(=O)[C@H](C)O)c4)c4ccccc43)[C@@H]2C)cc1 | 1.01 | -0.146 | -0.026 | -2.55 (inactive) | 1.01 | 0.738 | 0.382 | 0.901 | 0.507 | 0.106 | 1.39 | -5.13 | 0.383 | 0.922 | -0.14 | -0.101 | 0.0144 | -0.074 | 0.798 | 1.36
3 | CO[C@@H]1COC(=O)CC=C[C@@H](C)[C@H](OC)COC(=O)[C@H](COCc2ccccc2)NC(=O)CC=C[C@H]1C | 1.56 | -0.516 | -1.15 | 0.0688 (inactive) | 0.303 | -0.112 | 0.461 | 0.689 | 0.444 | 1.87 | -2.18 | -1.36 | 0.62 | -1.07 | -2.36 | -0.232 | -0.302 | -0.625 | 0.0597 | -0.486
